Assay results as given in PubChem BioAssay (NCATS).
Records with an inconclusive call do not appear. Unless noted, the call rests on the fitted dose curve; in most records, active means well fitted curve in either direction with a large enough effect (not every such curve was filed as active); inconclusive means small, poorly fitted or top-dose-only effect, or another doubt; inactive means flat fitted curve, though single readings scatter.

Legend:
[1] = AP1 Signaling Pathway (AID 357); conditions: ME-180 AP-1-bla reporter, EGF-induced, beta-lactamase ratio, 5 h; at 17.2 µM (top of the series) unless noted;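 further: ME-180 reporter cells stimulated with EGF at its EC50 level; on the % scale 0 is the no-effect control and ±100 the full control effect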
Procedure, shortened: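 Modulation of EGF-driven AP-1 transcription was assessed with a beta-lactamase reporter in ME-180 cells. Compound and EC50 EGF were co-incubated 5 hours at 37 °C before 2.5-hour CCF4 loading at room temperature and dual-emission reading.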

[2] = NFAT Signaling Pathway (AID 444); conditions: Jurkat NFAT-bla M1, carbachol, beta-lactamase ratio, 5 h; at 17.2 µM (top of the series) unless noted;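 further: carbachol stimulus at about its EC50 of 1 µM final; on the % scale 0 is the no-effect control and ±100 the full control effect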
Procedure, shortened: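 Jurkat cells with NFAT-driven β-lactamase reporter and co-expressed M1 receptor, stimulated with carbachol (final 1 uM, ~EC50), compound titration, 5 h at 37 °C. CCF4 loaded 1 h at RT; 460/530 nm ratio gave %activity and AC50.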

[3] = Stat Signaling Pathway (AID 446); conditions: ME-180 SIE beta-lactamase reporter, IL-6 stimulated, 5 h; at 17.2 µM (top of the series) unless noted;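 further: ME-180 cervical cancer cells given 40 pM IL-6 alongside compound; SIE-controlled beta-lactamase reporter measured as 460/530 nm FRET emission ratio; on the % scale 0 is the no-effect control and ±100 the full control effect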
Procedure, shortened: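 Screening format detects activators and inhibitors alike: ME-180 SIE-bla cells stimulated at 40 pM IL-6 for 5 hrs with compound, then dual-emission beta-lactamase read at 405 nm excitation.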

[4] = target: Glucocorticoid receptor (Homo sapiens) (UniProt P04150); assay: GR-GFP Redistribution (AID 450;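 active means compounds whose dose series gives a full or clear partial fitted curve of increased nuclear translocation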; further: potency means the concentration at half of the fitted maximal effect)
Chain of Glucocorticoid receptor (Homo sapiens) (P04150 whole entry, looked up): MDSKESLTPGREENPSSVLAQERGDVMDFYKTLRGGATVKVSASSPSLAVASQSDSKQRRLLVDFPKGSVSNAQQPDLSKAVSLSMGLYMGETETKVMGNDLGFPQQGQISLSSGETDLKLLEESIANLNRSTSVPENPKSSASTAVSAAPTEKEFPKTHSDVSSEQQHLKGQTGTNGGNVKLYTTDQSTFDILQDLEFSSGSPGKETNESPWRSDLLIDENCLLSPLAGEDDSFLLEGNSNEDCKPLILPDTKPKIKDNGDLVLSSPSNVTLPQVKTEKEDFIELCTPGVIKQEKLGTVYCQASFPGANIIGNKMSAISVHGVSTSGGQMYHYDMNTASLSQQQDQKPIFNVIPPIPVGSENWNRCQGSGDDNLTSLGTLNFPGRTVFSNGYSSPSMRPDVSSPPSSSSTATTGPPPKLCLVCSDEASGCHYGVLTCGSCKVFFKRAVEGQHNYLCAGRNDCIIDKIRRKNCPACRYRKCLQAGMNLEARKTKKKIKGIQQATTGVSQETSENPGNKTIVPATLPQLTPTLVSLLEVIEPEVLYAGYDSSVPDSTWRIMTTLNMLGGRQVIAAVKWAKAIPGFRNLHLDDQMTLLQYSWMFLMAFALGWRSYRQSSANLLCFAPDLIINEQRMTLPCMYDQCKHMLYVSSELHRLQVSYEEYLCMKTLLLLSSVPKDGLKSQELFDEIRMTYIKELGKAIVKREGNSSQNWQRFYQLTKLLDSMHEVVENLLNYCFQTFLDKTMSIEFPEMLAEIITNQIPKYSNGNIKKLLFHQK

CCOC(=O)C1=C(C(C)=O)C(c2cccnc2)C(C#N)=C(N)O1 (centres undefined)
inactive: activity change, negative = inhibition [1] 29.3% | activity change, negative = inhibition [2] -19% | activity, negative = inhibition [3] -12.3% | Potency [4] > 20.6 µM

CCOC(=O)c1cc2cc(OC)ccc2[nH]1
inactive: activity change, negative = inhibition [1] -4.55% | activity change, negative = inhibition [2] -5% | activity, negative = inhibition [3] -4.94% | Potency [4] > 20.6 µM

Cc1c(OCc2ccccc2)c(=O)ccn1Cc1ccccc1
inactive: activity change, negative = inhibition [1] -8.27% | activity change, negative = inhibition [2] -0.234% | activity, negative = inhibition [3] 1.99% | Potency [4] > 20.6 µM

CC(=O)N(Cc1ccccc1)c1ccc(C(=O)O)cc1
inactive: activity change, negative = inhibition [1] 1.39% | activity change, negative = inhibition [2] -12.1% | activity, negative = inhibition [3] 13.1% | Potency [4] > 20.6 µM

COc1ccc(Cn2c(O)cc(=O)[nH]c2=O)cc1
inactive: activity change, negative = inhibition [1] 27.1% | activity change, negative = inhibition [2] -0.64% | activity, negative = inhibition [3] -3.75% | Potency [4] > 20.6 µM

CCc1nnc(NC(=O)c2c(O)c3c([nH]c2=O)CCCC3)s1
inactive: activity change, negative = inhibition [1] -9.97% | activity change, negative = inhibition [2] 15.9% | activity, negative = inhibition [3] 4.12% | Potency [4] > 20.6 µM

COc1ccc(CC(=O)n2c(CC#N)nc3ccccc32)cc1OC
inactive: activity change, negative = inhibition [1] -7.74% | activity change, negative = inhibition [2] 10.4% | activity, negative = inhibition [3] -5.7% | Potency [4] > 20.6 µM

Cc1cc(=O)oc(C)c1C(=O)NCCNC(=O)c1c(C)cc(=O)oc1C
inactive: activity change, negative = inhibition [1] 7.25% | activity change, negative = inhibition [2] 6.33% | activity, negative = inhibition [3] 6.54% | Potency [4] > 20.6 µM

N#Cc1ccc(-c2cccnc2)nc1SCC(=O)Nc1sc2c(c1C#N)CCC2
inactive: activity change, negative = inhibition [1] -1.23% | activity change, negative = inhibition [2] -7.12% | activity, negative = inhibition [3] -7.78% | Potency [4] > 20.6 µM

CCCCc1nc2sc3c(c2c(=O)[nH]1)CCC3
inactive: activity change, negative = inhibition [1] -16.9% | activity change, negative = inhibition [2] -7.93% | activity, negative = inhibition [3] -2.54% | Potency [4] > 20.6 µM

O=S1(=O)C[C@@H](N2CCOCC2)[C@H](N2CCOCC2)C1
inactive: activity change, negative = inhibition [1] -10.3% | activity change, negative = inhibition [2] 6.36% | activity, negative = inhibition [3] -4.63% | Potency [4] > 20.6 µM

CCOC(=O)CNC(=O)CCCCCC(=O)NCC(=O)OCC
inactive: activity change, negative = inhibition [1] 7.11% | activity change, negative = inhibition [2] 1.76% | activity, negative = inhibition [3] 7.81% | Potency [4] > 20.6 µM

O=C(C1CC1(c1ccccc1)c1ccccc1)N1CCOCC1 (centres undefined)
inactive: activity change, negative = inhibition [1] -9.16% | activity change, negative = inhibition [2] 10.4% | activity, negative = inhibition [3] 0.797% | Potency [4] > 20.6 µM

COc1cccc(N2CCN(C3CC(=O)N(c4cccc(Cl)c4)C3=O)CC2)c1 (centres undefined)
inactive: activity change, negative = inhibition [1] -3.08% | activity change, negative = inhibition [2] 12.6% | activity, negative = inhibition [3] -13.6% | Potency [4] > 20.6 µM

Cc1cc(NCC2CCCO2)n2c(nc3ccccc32)c1C#N (centres undefined)
inactive: activity change, negative = inhibition [1] -1.4% | activity change, negative = inhibition [2] -16.9% | activity, negative = inhibition [3] -2.4% | Potency [4] > 20.6 µM

O=C(CN1C(=O)c2ccccc2C1=O)NCc1ccccn1
inactive: activity change, negative = inhibition [1] -3.27% | activity change, negative = inhibition [2] 16.6% | activity, negative = inhibition [3] 10.5% | Potency [4] > 20.6 µM

COc1ccc(NC(=O)C2CSC3c4ccccc4C(=O)N23)cc1 (centres undefined)
inactive: activity change, negative = inhibition [1] -4.43% | activity change, negative = inhibition [2] -13% | activity, negative = inhibition [3] 4.23% | Potency [4] > 20.6 µM

Cc1nnc(C)n1/N=C/c1cccn1C
inactive: activity change, negative = inhibition [1] 4.24% | activity change, negative = inhibition [2] 13.1% | activity, negative = inhibition [3] -1.54% | Potency [4] > 20.6 µM

CCCCCSc1nc(C)c(CC(=O)O)c(=O)[nH]1
inactive: activity change, negative = inhibition [1] -1.76% | activity change, negative = inhibition [2] 15.5% | activity, negative = inhibition [3] 12.4% | Potency [4] > 20.6 µM

COc1ccc(OC)c(C2C(C(=O)c3sc(C)nc3C)=C(O)C(=O)N2CCN2CCOCC2)c1 (centres undefined)
inactive: activity change, negative = inhibition [1] 4.44% | activity change, negative = inhibition [2] 16.6% | activity, negative = inhibition [3] -1.07% | Potency [4] > 20.6 µM

Cc1ccc(OCC(=O)NCC(=O)n2nc(C)cc2C)cc1
inactive: activity change, negative = inhibition [1] -4.61% | activity change, negative = inhibition [2] -11.6% | activity, negative = inhibition [3] -3.12% | Potency [4] > 20.6 µM

O=C(O)CC(C(=O)OCC1CCCO1)N1CCOCC1 (centres undefined)
inactive: activity change, negative = inhibition [1] 9.13% | activity change, negative = inhibition [2] -2.84% | activity, negative = inhibition [3] -0.575% | Potency [4] > 20.6 µM

COc1ccc(C2C=C(c3ccc(Cl)cc3)Nc3nc(NC(C)=O)nn32)cc1 (centres undefined)
inactive: activity change, negative = inhibition [1] -15.6% | activity change, negative = inhibition [2] -13.4% | activity, negative = inhibition [3] -9.52% | Potency [4] > 20.6 µM

Brc1ccc2c(c1)CNc1c(ncnc1N1CCOCC1)O2
inactive: activity change, negative = inhibition [1] -1.29% | activity change, negative = inhibition [2] -6.94% | activity, negative = inhibition [3] -3.65% | Potency [4] > 20.6 µM

Cc1ccc(NC(=O)CSc2nnc(-c3ccco3)c(-c3ccco3)n2)cc1
inactive: activity change, negative = inhibition [1] 0.107% | activity change, negative = inhibition [2] -24.9% | activity, negative = inhibition [3] -23.9% | Potency [4] > 20.6 µM

O=C(Nn1cnnc1)C(c1ccccc1)c1ccccc1
inactive: activity change, negative = inhibition [1] 13.7% | activity change, negative = inhibition [2] -6.95% | activity, negative = inhibition [3] 3.83% | Potency [4] > 20.6 µM
